Reference: PubChem BioAssay (NCI)
“And” between values parts separate entries of the source, which are not always exact repeats. Equal entries are not always repeated. About 83,000 compounds went through this panel and 20% of them were active in at least one assay; those are over-represented in the sample as a whole.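 Negative percent growth values reflect cell death: -40 means 40% of the cells present at the start died, and -100 means all died.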 The source made the active and inactive calls. The calls were made as follows: active = growth percent below 10; inactive = the rest.

Columns and labels:
Test in all cases: NCI-60 one-dose screen, 48 h (100 = growth as untreated, 0 = no growth, -100 = all killed)
[1] = test system: HT29 colon
[2] = test system: SNB-75 CNS; conditions: 10 µM unless noted
[3] = test system: U251 CNS
[4] = test system: PC-3 prostate
[5] = test system: UACC-62 melanoma
[6] = test system: LOX IMVI melanoma
[7] = test system: SK-MEL-28 melanoma
[8] = test system: SK-MEL-2 melanoma
[9] = test system: EKVX NSCLC
[10] = test system: SNB-19 CNS

Measured: growth

Cc1ccc(C(=O)OC(C(=O)O)C(OC(=O)c2ccc(C)cc2)C(=O)O)cc1 (stereo unspecified) (tested in a mixture with another compound)
inactive: [1]; 10 µM unless noted 23% | [2] 55% | [3]; 10 µM unless noted 54.3% | [4]; 10 µM unless noted 29.4% | [5]; 10 µM 45% | [6]; 10 µM unless noted 56.2% | [7]; 10 µM 57.7% | [8]; 10 µM unless noted 77.1% | [9]; 10 µM unless noted 32.7%

Cc1c(N)nc([C@H](CC(N)=O)NC[C@H](N)C(N)=O)nc1C(=O)N[C@H](C(=O)N[C@H](C)[C@@H](O)[C@H](C)C(=O)N[C@H](C(=O)NCCc1nc(-c2nc(C(=O)NCCC[S+](C)C)cs2)cs1)[C@@H](C)O)C(OC1OC(CO)C(O)C(O)C1OC1OC(CO)C(O)C(OC(N)=O)C1O)c1cnc[nH]1 (stereo partly specified)
inactive: [1]; 10 µM unless noted 77.9% [2.5 µM] | [2] 40.6% [2.5 µM] | [10]; 10 µM unless noted 74.2% [2.5 µM] | [3]; 10 µM unless noted 58.4% [2.5 µM] | [4]; 10 µM unless noted 60.5% [2.5 µM] | [5]; 2.5 µM 43.8% | [6]; 10 µM unless noted 14.3% [2.5 µM] | [8]; 10 µM unless noted 125% [2.5 µM] | [9]; 10 µM unless noted 103% [2.5 µM]
active: [5]; 25 µM -42.5% and -100%

S=C(SSC(=S)N1CCCCC1)N1CCCCC1
active: [1]; 100 µM -61.4% | [3]; 100 µM -43.7% | [5]; 100 µM 2.29% | [6]; 100 µM -45.9% | [7]; 100 µM -41.6% | [8]; 100 µM 2.78% | [9]; 100 µM -23.3%
inactive: [1]; 10 µM 104% | [2] 50.5% [100 µM] | [10]; 10 µM 92.8% | [10]; 100 µM 56.5% | [3]; 10 µM 88% | [4]; 10 µM 83.6% | [4]; 100 µM 18% | [5]; 10 µM 96.7% | [6]; 10 µM 87.1% | [7]; 10 µM 105% | [8]; 10 µM 102% | [9]; 10 µM 104%

C[C@]12CC[C@H](O)CC1=CC[C@@H]1[C@@H]2CC[C@]2(C)C(=O)CC[C@@H]12
inactive: [1]; 10 µM unless noted 81.5% | [2] 71.6% | [10]; 10 µM unless noted 95% | [3]; 10 µM unless noted 101% | [4]; 10 µM unless noted 79.2% | [5]; 10 µM 92.9% | [6]; 10 µM unless noted 102% | [8]; 10 µM unless noted 95.3% | [9]; 10 µM unless noted 85.7%

COc1cccc2c1cc([N+](=O)[O-])c1c(C(=O)O)cc3c(c12)OCO3
inactive: [2] 79.4% and 106% | [10]; 10 µM unless noted 79.3% and 97.7% | [3]; 10 µM unless noted 60.2% and 96.7% | [4]; 10 µM unless noted 77.3% and 73.7% | [5]; 10 µM 84.3% and 96.5% | [6]; 10 µM unless noted 70.4% and 99.2% | [7]; 10 µM 99.8% | [8]; 10 µM unless noted 94.4% and 104% | [9]; 10 µM unless noted 84.3% and 111%
active: [1]; 10 µM unless noted 0.29% and -24.5% | [5]; 100 µM -19.4% and 0.694%

CO[C@H](/C(C)=C/C=C/C(C)=C/c1coc(C)n1)[C@H](C)[C@H]1C[C@@H](O)[C@@]2(C)O[C@H]2/C=C/[C@@H](C)[C@@H]2C[C@@H](CC(=O)O2)C[C@H]2O[C@@H]2C(=O)O1
inactive: [10]; 10 µM unless noted 21.2% | [6]; 10 µM unless noted 13.1% | [8]; 10 µM unless noted 51.4% | [9]; 10 µM unless noted 39.6%
active: [1]; 10 µM unless noted -23.2% | [2] -46.7% | [3]; 10 µM unless noted 3.46% | [4]; 10 µM unless noted -14.4% | [5]; 10 µM 8.74%

COc1ccc(OC)c(/C=C/[N+](=O)[O-])c1
inactive: [2] 33.7% | [10]; 10 µM unless noted 41.8% | [9]; 10 µM unless noted 67.7%
active: [1]; 10 µM unless noted -29.5% | [3]; 10 µM unless noted -27.2% | [4]; 10 µM unless noted -29.4% | [5]; 10 µM -22.3% | [6]; 10 µM unless noted -48.5% | [7]; 10 µM -20% | [8]; 10 µM unless noted 1.51%

NCCc1ccc(OCc2ccccc2)c(OCc2ccccc2)c1
inactive: [1]; 10 µM unless noted 55% | [2] 63.9% | [10]; 10 µM unless noted 94.5% | [3]; 10 µM unless noted 44.3% | [4]; 10 µM unless noted 74.1% | [5]; 10 µM 95.9% | [6]; 10 µM unless noted 63.2% | [7]; 10 µM 97.3% | [8]; 10 µM unless noted 87.4%
